# In the supplement of paper PMC3545927:
# The list shows a part of the results. The hit rate among all sequences tested is not known here.
# Target: furin, P09958
# Experiment: furin cleavage Z-score vs untreated control; higher = more cleavage, active = 3.5 or more, inactive = 1 or less, 8 variable residues between constant flanks
# In short: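 To give the cleavage Z-score, log read counts were set against furin-free reactions, lowess-adjusted and scaled by median absolute deviation. These counts came from PCR adapter-tagged, sequenced DNA released when purified furin cut 8-mer peptides fused to a cDNA oligonucleotide and held on magnetic beads by their N-terminus. Digests were 0.01 ml, 1:10 enzyme:substrate, in 50 mM HEPES pH 7.5 with CaCl2 and NaCl, for 7.5, 15 or 30 min.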
# furin, P09958, sequence (P09958 whole entry): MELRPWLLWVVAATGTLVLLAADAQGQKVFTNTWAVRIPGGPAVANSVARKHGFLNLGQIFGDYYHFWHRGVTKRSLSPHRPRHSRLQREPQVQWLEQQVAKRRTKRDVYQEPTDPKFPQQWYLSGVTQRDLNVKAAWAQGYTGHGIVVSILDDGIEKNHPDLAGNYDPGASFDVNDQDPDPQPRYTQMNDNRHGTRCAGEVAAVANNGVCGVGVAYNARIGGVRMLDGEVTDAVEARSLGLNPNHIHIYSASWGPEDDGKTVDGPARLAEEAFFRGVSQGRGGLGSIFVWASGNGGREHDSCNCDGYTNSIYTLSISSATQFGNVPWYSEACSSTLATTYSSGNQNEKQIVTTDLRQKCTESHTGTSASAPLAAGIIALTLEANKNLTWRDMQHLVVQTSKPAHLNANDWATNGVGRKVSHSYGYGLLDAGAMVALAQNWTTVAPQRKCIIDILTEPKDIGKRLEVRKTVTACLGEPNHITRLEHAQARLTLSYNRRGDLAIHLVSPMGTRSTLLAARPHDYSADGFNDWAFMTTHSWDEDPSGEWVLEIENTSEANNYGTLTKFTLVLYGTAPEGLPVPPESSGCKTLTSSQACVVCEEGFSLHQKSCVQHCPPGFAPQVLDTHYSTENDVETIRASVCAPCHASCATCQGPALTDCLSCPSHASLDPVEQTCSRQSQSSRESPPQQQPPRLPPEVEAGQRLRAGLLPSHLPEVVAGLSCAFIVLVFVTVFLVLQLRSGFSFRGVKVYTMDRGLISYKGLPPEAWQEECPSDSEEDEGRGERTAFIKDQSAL
Sequence,furin cleavage Z-score (7.5 min),furin cleavage Z-score (15 min),furin cleavage Z-score (30 min)
CANEMEECSQAGNASASA [HC1801],-0.962 (inactive),0.682 (inactive),-0.461 (inactive)
CAETVTSTWVAGNASASA [HC2178],-0.174 (inactive),0.0107 (inactive),0.00907 (inactive)
CAVQVRGKRLAGNASASA [FS-312],6.21 (active),7.9 (active),7.68 (active)
CAARRRRKRLAGNASASA [FS-9],9.78 (active),12.2 (active),9.85 (active)
CAVGGVEHRLAGNASASA [HC477],0.551 (inactive),1.48,0.304 (inactive)
CAQQELRKRLAGNASASA [FS-1390],0.809 (inactive),0.166 (inactive),1.43
CARRATLKRSAGNASASA [FS-624],3.99 (active),5.42 (active),4.76 (active)
CARRRRDSRSAGNASASA [FS-1267],9.84 (active),9.21 (active),7.48 (active)
CAVFSRDSRSAGNASASA [FS-103],2.25,0.692 (inactive),2.36
CANKVRAKRSAGNASASA [FS-618],10.6 (active),10.4 (active),8.36 (active)
CAGQPGLKRSAGNASASA [FS-1203],-1.59 (inactive),1.19,-2.33 (inactive)
CARRRRRKESAGNASASA [FS-2298],2.91,3.94 (active),2.81
CAKGWRLLAPAGNASASA [HC671],0.0408 (inactive),0.181 (inactive),-0.469 (inactive)
CALPINALSNAGNASASA [HC1381],0.137 (inactive),-0.538 (inactive),-0.0923 (inactive)
CAFWEGVFTGAGNASASA [HC939],-1.63 (inactive),0.063 (inactive),-1.49 (inactive)
CATLTCGFADAGNASASA [HC223],-1.51 (inactive),-0.777 (inactive),-0.721 (inactive)
CAEVVTSTIVAGNASASA [HC2224],1.34,0.923 (inactive),-0.591 (inactive)
CAIEMEECSQAGNASASA [HC1784],0.115 (inactive),-0.919 (inactive),-0.409 (inactive)
CARRRRAKRSAGNASASA [FS-1481],10 (active),9.95 (active),7.99 (active)
CAMEECCQHLAGNASASA [HC34],0.752 (inactive),-0.68 (inactive),0.844 (inactive)
CAERSRVCRCAGNASASA [FS-123],-0.711 (inactive),0.103 (inactive),2.18
CAHPSRKRRAAGNASASA [FS-132],11.3 (active),11.3 (active),8.53 (active)
CAERSREMRAAGNASASA [FS-1120],0.288 (inactive),0.367 (inactive),-1.27 (inactive)
CAERSRKRRAAGNASASA [FS-417],11.5 (active),10.5 (active),7.42 (active)
CAHYVPESDAAGNASASA [HC1127],-0.402 (inactive),-0.697 (inactive),-1.88 (inactive)

Sequence,furin cleavage Z-score (7.5 min),furin cleavage Z-score (15 min),furin cleavage Z-score (30 min)
CAHPVREARAAGNASASA [FS-1211],3.66 (active),5.02 (active),5.4 (active)
CAHPNIEEVAAGNASASA [HC840],0.6 (inactive),-0.828 (inactive),0.48 (inactive)
CAESTRTRRAAGNASASA [FS-1522],8.54 (active),9.73 (active),8.09 (active)
CAMNTPGLPVAGNASASA [HC932],0.685 (inactive),0.0364 (inactive),-1.85 (inactive)
CAEVVTSTWGAGNASASA [HC2256],0.945 (inactive),1.37,-1.03 (inactive)
CAMQECSQHLAGNASASA [HC1702],0.311 (inactive),0.512 (inactive),-0.705 (inactive)
CAEEQKLPINAGNASASA [HC1379],0.861 (inactive),-1.11 (inactive),-0.462 (inactive)
CASVPCHRPSAGNASASA [HC2317],0.746 (inactive),0.823 (inactive),0.912 (inactive)
CAIPVRAPRSAGNASASA [FS-442],5.71 (active),3.56 (active),4.32 (active)
CASRKRAPRSAGNASASA [FS-963],10.6 (active),8.82 (active),9.02 (active)
CAREFRAHRSAGNASASA [FS-487],1.52,0.689 (inactive),1.39
CAEFERAPRSAGNASASA [FS-524],0.193 (inactive),0.266 (inactive),0.907 (inactive)
CANATRAPRSAGNASASA [FS-63],8.66 (active),8.42 (active),6.36 (active)
CATTPCSGLWAGNASASA [HC1905],0.96 (inactive),1.01,-0.0137 (inactive)
CATSTWVLVGAGNASASA [HC989],-2.25 (inactive),-0.362 (inactive),-1.37 (inactive)
CAYSSMPPLEAGNASASA [HC1353],0.446 (inactive),1.62,1.96
CAERVVCCSMAGNASASA [HC2133],-0.391 (inactive),0.896 (inactive),0.654 (inactive)
CAERAPERRDAGNASASA [FS-24],-2.22 (inactive),-0.00906 (inactive),-1.69 (inactive)
CAVGERFRRDAGNASASA [FS-386],11.7 (active),13 (active),8.87 (active)
CARFPRGVSRAGNASASA [FS-3247],-0.934 (inactive),-0.454 (inactive),-0.752 (inactive)
CARQPRPAGVAGNASASA [FS-3041],-0.899 (inactive),-0.574 (inactive),-0.629 (inactive)
CARRRRGFRQAGNASASA [FS-2788],2.04,3.6 (active),4.63 (active)
CALGARERRDAGNASASA [FS-1226],13.9 (active),15.5 (active),11.8 (active)
CARFPRFVNVAGNASASA [FS-2925],3.2,3.36,7.1 (active)
